# Compound activity from PubChem.
# LASV entry inh: blocks Lassa virus binding to or entry into cells. Lassa virus pseudotype entry inhibition, cell reporter. Potency, µM (top dose mostly 37.9 µM), inactives show at the top dose activity change, negative = inhibition, hits mostly inhibitors. 1.2% of 300,000 active. AID 540256; calls by dose curve; tested in HEK293 cells; note: potency is the fitted concentration of half-maximal effect; % is set by controls: 0 for no effect and ±100 for the full control effect; nearly all actives have a fitted effect of over 50% in size
# HCV inhibitor: HCV inhibition. Huh7.5.1 HCVcc-Cre infection, luciferase reporter, 44 h. Potency, µM (series often up to 41.8 µM), for inactives: at the top dose activity change, negative = inhibition, actives largely listed as inhibitors. 3.4% of 340,000 active; note: potency is the fitted concentration of half-maximal effect; % is set by controls: 0 for no effect and ±100 for the full control effect
#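 Cells seeded at 1,000/well and cultured 4 h, then compounds added followed by HCVcc-Cre virus (~0.5 moi). After 44 h further culture, luciferase substrate was added, plates held 15 min at room temperature, and luminescence read for 15 sec.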
# CHX counter: counter-screen for Shiga toxin inhibitors: cycloheximide protein synthesis inhibition; cell reporter, cycloheximide protein synthesis inhibition counterscreen; max response, %; 12% of 300,000 active; in the data active = max response mostly above about 13%, no sharp cut-off; inactive = mostly below about 14%; note: read at 38.3 µM for the half of the compounds with a filed dose; 0% is about no effect
# Marburg entry inh: blocks Marburg virus binding to or entry into cells | 1.8% of 300,000 active | Potency, µM (doses to about 37.8 µM), inactives show at the top dose activity change, negative = inhibition, most hits filed as inhibitors | AID 540276 | Marburg virus pseudotyped entry inhibition, cell reporter; calls by dose curve; tested in HEK293 cells; note: potency is the fitted concentration of half-maximal effect; % is set by controls: 0 for no effect and ±100 for the full control effect
# Shiga toxin inh: blocks Shiga toxin action in Vero cells; Vero cells, Shiga toxin protein synthesis inhibition reporter; AID 2315; 9.2% of 290,000 active; inhibition, % at 38.7 µM; in the data active = inhibition mostly above about 28%, no sharp cut-off; inactive = mostly below about 43%; note: 0% is about no effect
# FMDV antiviral: antivirals against foot and mouth disease virus; 1.2% of 410,000 active; FMDV antiviral cell-based qHTS; Potency, µM (highest dose often 57.9 µM), without a hit: at the highest dose activity change, negative = inhibition, most hits filed as inhibitors; calls by dose curve; tested in HEK293T cells; note: read-out not given here; potency is the fitted concentration of half-maximal effect; % is set by controls: 0 for no effect and ±100 for the full control effect; nearly all actives have a fitted effect of over 45% in size
# HCV inh confirm: HCV inhibition, cherry-pick confirmation | 78% of 640 active | HCVcc-Cre infectious virus cell assay, luciferase, inhibition | Potency, µM (doses to about 41.8 µM), inactives show top-dose activity, negative = inhibition, actives largely listed as inhibitors | shares compounds with HCV inhibitor; note: potency is the fitted concentration of half-maximal effect; nearly all actives have a fitted effect of over 80% in size
# HCV cytotox: counter-screen for HCV inhibitors: host cell cytotoxicity. shares compounds with HCV inhibitor. HCV host cell line cytotoxicity counterscreen. 22% of 640 active. Potency, µM (doses to about 41.8 µM), inactives show top-dose activity change, negative = cytotoxicity, most hits filed as inhibitors. AID 720576;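 note: potency is the fitted concentration of half-maximal effect; 44 h compound exposure; % is set by controls: 0 for no effect and ±100 for the full control effect; nearly all actives have a fitted effect of over 55% in size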
# * marks the source's active call; other numbers are inactive results; ? = inconclusive; nt = not tested or not shown; [ ] = dose if it differs, or a comment. Most compounds without a hit are left out; they make up all but 13% or so of the library. Unless noted, calls come from the whole dose curve; as a rule, active = well fitted curve in the direction sought with a large enough effect; inconclusive = small, poorly fitted or top-dose-only effect, or another doubt; inactive = no such curve, though single readings can be large; an effect the other way counts as inactive or inconclusive.
SMILES,LASV entry inh,HCV inhibitor,CHX counter,Marburg entry inh,Shiga toxin inh,FMDV antiviral,HCV inh confirm,HCV cytotox
CCCCNC(=O)C1(C)CCCCN1C(=O)c1cccc(OC(F)(F)F)c1 (configuration not stated),nt,nt,nt,nt,nt,-5.5%,nt,nt
O=C(c1cnn2ccccc12)N1CCCc2ccccc21,nt,-22.1%,-1.3,0.6%,-0.8,-14.2%,nt,nt
CCOc1nc(SCCOc2ccc(C)cc2)nc(N(C)C)n1,-5.9%,-6.4%,-2.0,-3.1%,14.5,0.0%,nt,nt
CCn1c(CC(=O)Nc2ccc(F)cc2)nnc1SCC(=O)Nc1nncs1,-1.7%[46.1 µM],11.7%,-3.5,3.5%[46.1 µM],-14.0,-16.3%,nt,nt
CS(=O)(=O)c1ccccc1C(=O)Nc1nc2ccccc2[nH]1,?,6.0%,12.6,16.0%[46.1 µM],14.4,-4.2%,nt,nt
CCOC(=O)C1=C(CC)NC2=C(C(=O)CCC2)C1c1ccc(OC)c(OC)c1 (configuration not stated),-6.7%,6.4%,-2.1,-1.2%[46.1 µM],13.9,12.3%,nt,nt
S=C(c1ccc(-c2ccc(Cl)c(Cl)c2)o1)N1CCOCC1,?,?,62.3*,-21.7%,95.6*,nt,14.1µM*,-18.5%
CCc1ccc(C(CNC(=O)c2ccc3c(=O)n(-c4ccccc4F)c(=S)[nH]c3c2)N(C)C)cc1 (configuration not stated),nt,5.01µM*,9.1,?,27.2,?,1.41µM*,31.5µM*
CCC[n+]1c(C)sc2c3c(ccc21)CCCC3,?,7.08µM*,-3.2,?,-6.4,?,25µM*,30.2%
COc1ccc(Br)cc1CNC(=O)CSc1n[nH]c(-c2ccccc2)n1,-21.9%[46.1 µM],nt,nt,nt,nt,0.0%,nt,nt
Cc1ccc(S(=O)(=O)N(CCO)Cc2ccccc2)cc1,-1.6%,16.9%,-1.2,2.6%,-1.4,27.2%,nt,nt
COc1cc(NC(=O)c2ccc(COc3ccccc3Br)o2)cc(OC)c1OC,?,5.01µM*,5.7,-18.9%,22.6,-23.7%,11.2µM*,0.7%
Cc1c(C)c2ccc(OCC(=O)N3C[C@H]4C[C@@H](C3)c3cccc(=O)n3C4)cc2oc1=O,nt,3.1%,-3.4,nt,5.4,-1.6%,nt,nt
O=C(Nc1cc(Br)ccc1O)c1cnn2c(C(F)F)cc(C3CC3)nc12,?,?,-2.0,?,-1.3,-15.4%,7.05µM*,-94.7%
CCN(Cc1ccncc1)C(=O)c1cc(COc2ccc(C)c(C)c2)on1,-18.8%[46.1 µM],?,2.9,?,16.9,-17.2%,nt,nt
O=C(OCC12CC3CC(CC(C3)C1)C2)c1ccc(NCc2cc(O)ccc2O)cc1,4.47µM*,1.58µM*,nt,?,nt,17.8µM*,3.96µM*,9.95µM*
Cc1onc(-c2ccccc2Cl)c1C(=O)Nc1ccccc1C(=O)NC(C)C,?,4.47µM*,-4.0,9.2µM*,-1.5,nt,22.3µM*,?
S=C(NCCCN1CCOCC1)N1CCN(c2nc(-c3ccc(Cl)cc3)cs2)CC1,16.4µM*,3.16µM*,-3.1,?,4.6,12.6µM*,7.05µM*,28µM*
O[C@H]1C[C@H](c2ccccc2)N(Cc2cccs2)C[C@@H]1n1cc(C2CC2)nn1,nt,nt,nt,nt,nt,-20.4%,nt,nt
Cc1cccc(C(=O)Nc2cc(=O)n(C)c(=O)n2C)c1,5.1%,-0.1%,-4.5,9.4%,-13.3,-3.5%,nt,nt
COc1nn(-c2ccccc2)c(=O)c(Cl)c1Cl,?,3.98µM*,1.1,?,12.5,14.1µM*,8.87µM*,7.91µM*
NC(=S)c1cn(C2OC(CO)C(O)C2O)c2ncnc(N)c12 (configuration not stated),nt,0.282µM*,-2.2,nt,-5.4,?,0.445µM*,0.445µM*
CCOc1ccccc1NC(=O)CSc1nnc(Cc2ccc(OC)cc2)c(=O)n1N,-14.8%,?,nt,0.0%,nt,-14.0%,7.91µM*,25.7%
COc1cc(OC)c(NC(=O)C(=O)CC(=O)c2ccc(C)cc2C)cc1Cl,8.2µM*,3.55µM*,-8.5,?,-10.5,-10.7%,14.1µM*,-14.3%
O=C(c1ccccc1)N1CCC(c2nc(-c3ccc(S(=O)(=O)NCC4CCCO4)cc3)no2)CC1 (configuration not stated),-14.2%,2.82µM*,8.9,?,-15.7,nt,3.53µM*,8.87µM*
SMILES,LASV entry inh,HCV inhibitor,CHX counter,Marburg entry inh,Shiga toxin inh,FMDV antiviral,HCV inh confirm,HCV cytotox
COCCN(C(=O)COC(=O)/C=C/c1ccc(OC)c(OC)c1)c1c(N)n(Cc2ccccc2)c(=O)[nH]c1=O,22.5%,?,nt,17.8%,nt,3.6%,?,27.1%
O=C(CSc1nn(-c2ccccc2)c(=S)s1)Nn1cnnc1,?,18.6%,-4.5,3.8%,15.5,8.9%,nt,nt
CCCCCCCCCCn1c2c(c(=N)c3c1CCC3)CCC2,?,3.55µM*,-3.5,?,-27.8,17.8µM*,1.77µM*,2.23µM*
Cc1ccnc(NC(=O)CCCOc2cc(=O)n(C)c3ccccc23)c1,-38.6%,3.55µM*,16.0*,?,63.3,3.6%,7.91µM*,?
CN1CCc2nc(SCCOc3ccccc3)c(C#N)cc2C1,-7.1%,3.55µM*,16.4,-19.2%,32.8,nt,?,6.3%
C=C(C(=O)O)C(CCCCCC)C(=O)O (configuration not stated),nt,0.631µM*,-1.1,nt,-3.0,-14.1%,-16.4%,-10.7%
O=C(Nc1ccc(Cl)cc1)N[C@@H]1c2c(ccc3ccccc23)OC[C@@H]1CO,-17.9%,?,-2.0,?,7.2,5.5%,?,?
CCC(/C=N/NC(=O)c1ccccc1F)CC,nt,23.8%,5.8,20.9%[46.1 µM],19.8,31.4%,nt,nt
O=c1c2c3c(sc2nc2n1CCC2)CCCC3,nt,-5.2%,17.3,2.1%,27.4,2.9%,nt,nt
COc1ccc(NC(=O)CCn2nnc(-c3ccc(C)cc3)n2)cc1OC,-3.3%,?,-2.2,4.4%,-3.5,-21.2%,nt,nt
CCn1c(=O)c2cc(C(=O)Nc3ccccc3OC)sc2c2ccccc21,nt,?,-2.7,nt,-12.1,-11.2%,14.1µM*,-15.0%
Cc1cc(=O)n(Cc2ccccc2)c2ccccc12,nt,7.9%,-2.1,nt,-7.3,0.4%,nt,nt
O=C(Cn1ncc2c([nH]c3ccccc32)c1=O)Nc1ccc(F)cc1F,-4.2%[46.1 µM],15.1%,12.0,7.2%[46.1 µM],27.3,18.7%,nt,nt
O=C(COc1cccc(F)c1)NNC(=O)c1cccc(-n2cccc2)c1,6.5%,-13.1%,nt,-5.1%[46.1 µM],nt,-1.0%,nt,nt
COc1cccc(NC(=O)c2oc3ccccc3c2NC(=O)C2CC2)c1,?,?,2.2,?,8.5,-22.4%,?,23.5%
CC1CN(S(=O)(=O)c2cccc(C(=O)OCCOc3ccccc3)c2)CC(C)O1 (configuration not stated),?,?,nt,-52.9%,nt,?,nt,nt
COc1ccc(OC)c(NC(=O)c2ccc(S(=O)(=O)N3CCOCC3)cc2)c1,?,-1.5%,-3.0,11.4%[46.1 µM],-13.8,-23.1%,nt,nt
